Bioassay records from PubChem BioAssay.
Sfp inh = blocks B. subtilis Sfp PPTase activity. Potency, µM, for the others: largest response in the series, negative = inhibition, actives largely listed as inhibitors. Biochemical Sfp PPTase activity, qHTS. 310,000 compounds, 3.5% hits;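 further: the enzyme is Sfp with the accession as filed and its product quenches rhodamine fluorescence; 0% = enzyme reaction without inhibitor and -100% = no enzyme wells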
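Sfp 15 nM + cpd, 15 min RT; start w/ rhodamine-CoA 5 uM, BHQ-2-YbbR 12.5 uM (final); 50 mM Hepes pH 7.6, 10 mM MgCl2, 0.01% NP-40, 0.01% BSA; read 525/598 nm at 0 and 30 min.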
PLK1 PBD inh = inhibitors of human PLK1 polo-box domain binding; P53350; Plk1 PBD binding of FITC phosphopeptide, fluorescence polarization; Potency, µM, for inactives: max response, negative = inhibition, hits mostly inhibitors; 360,000 compounds, 2.8% hits; AID 720504; further: series mostly up to about 57 µM; on the % scale 0 is the no-effect control and ±100 the full control effect; nearly all actives have a fitted effect of over 65% in size
HP1b binding inh = HP1-beta chromodomain-methylated histone interaction inhibition | AlphaScreen HP1-beta / biotin-H3K9me3 peptide binding | Potency, µM (series often up to 114 µM), for inactives: top-dose activity change, negative = inhibition, most hits filed as inhibitors | P83916 | 390,000 compounds, 0.56% hits; further: nearly all actives have a fitted effect of over 70% in size
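Compound inhibition of the preformed complex between 50 nM HP1-beta and 50 nM biotinylated H3K9me3 peptide was read by AlphaScreen. Buffer was PBS pH 7.4 with 0.01% Tween-20. Incubations ran 30 min at room temperature, with 10 ug/mL donor/acceptor beads.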
G9a block = inhibitors of human histone lysine methyltransferase G9a; 350,000 compounds, 8.8% hits; Q96KQ7; G9a H3K9 monomethylation, AlphaScreen, 2 h; Potency, µM (highest dose often 102 µM), inactives show top-dose activity, negative = inhibition, hits mostly inhibitors; further: on the % scale 0 is the no-effect control and ±100 the full control effect; nearly all actives have a fitted effect of over 75% in size
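G9a (20 nM) preincubated 15 min RT with compounds, then 500 nM biotinylated H3K9 peptide and 20 uM SAM added; 2 h RT reaction. Monomethyl-H3K9 product detected by AlphaScreen with anti-H3K9me1 antibody, streptavidin donor and anti-rabbit IgG acceptor beads.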
BAZ2B block = inhibitors of human BAZ2B bromodomain; AlphaScreen BAZ2B-H3K14Ac peptide displacement; Potency, µM (highest dose often 114 µM), without a hit: at the top dose activity change, negative = inhibition, hits mostly inhibitors; 360,000 compounds, 4.4% hits; AID 504333; further: on the % scale 0 is the no-effect control and ±100 the full control effect; nearly all actives have a fitted effect of over 60% in size
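BAZ2B 50 nM plus b-H3(5-23)K14Ac 50 nM, PBS pH 7.4/0.01% Tween-20, 30 min RT; compound added (max 110 uM), 30 min RT; streptavidin donor/Ni-chelate acceptor beads 10 ug/mL final, 20 min dark; AlphaScreen read.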
JMJD2A Tudor inh = JMJD2A Tudor domain (human) inhibition. AlphaScreen JMJD2A-Tudor / H3K4me3 peptide binding. 390,000 compounds, 4.4% hits. Potency, µM (top dose mostly 114 µM), without a hit: at the top dose activity change, negative = inhibition, most hits filed as inhibitors. O75164; further: on the % scale 0 is the no-effect control and ±100 the full control effect; nearly all actives have a fitted effect of over 50% in size
Target sequence (O75164 whole entry, looked up, the tested form may be a part): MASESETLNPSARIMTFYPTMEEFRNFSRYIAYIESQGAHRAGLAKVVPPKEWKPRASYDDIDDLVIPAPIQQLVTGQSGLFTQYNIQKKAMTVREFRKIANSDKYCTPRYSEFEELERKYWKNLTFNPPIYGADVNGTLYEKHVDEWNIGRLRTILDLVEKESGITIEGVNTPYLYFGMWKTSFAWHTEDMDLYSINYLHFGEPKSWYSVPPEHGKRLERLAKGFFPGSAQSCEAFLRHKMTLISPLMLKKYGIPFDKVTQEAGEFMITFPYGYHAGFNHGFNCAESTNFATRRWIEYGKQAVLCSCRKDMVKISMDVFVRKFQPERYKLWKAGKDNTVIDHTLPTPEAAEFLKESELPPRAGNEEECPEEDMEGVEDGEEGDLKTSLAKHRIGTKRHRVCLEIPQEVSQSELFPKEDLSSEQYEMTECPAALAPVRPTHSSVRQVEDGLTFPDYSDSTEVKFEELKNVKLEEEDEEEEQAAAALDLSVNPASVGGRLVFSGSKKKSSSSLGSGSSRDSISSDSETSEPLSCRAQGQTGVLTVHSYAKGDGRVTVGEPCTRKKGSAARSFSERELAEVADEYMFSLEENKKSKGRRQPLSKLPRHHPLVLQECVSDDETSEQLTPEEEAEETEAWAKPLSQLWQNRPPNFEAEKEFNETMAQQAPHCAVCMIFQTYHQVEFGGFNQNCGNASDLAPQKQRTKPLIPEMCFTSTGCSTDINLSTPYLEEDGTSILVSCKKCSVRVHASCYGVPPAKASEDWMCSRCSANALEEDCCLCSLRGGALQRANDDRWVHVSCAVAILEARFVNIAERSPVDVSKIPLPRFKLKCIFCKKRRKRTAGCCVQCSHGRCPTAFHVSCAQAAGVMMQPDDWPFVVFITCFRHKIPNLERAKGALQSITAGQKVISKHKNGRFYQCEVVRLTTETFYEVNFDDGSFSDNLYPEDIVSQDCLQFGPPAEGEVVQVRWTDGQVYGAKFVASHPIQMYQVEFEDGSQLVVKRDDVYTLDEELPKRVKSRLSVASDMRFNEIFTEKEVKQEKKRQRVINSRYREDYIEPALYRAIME
Active calls of the source: *; ? = inconclusive; · = no result shown; [ ] = another dose, or the depositor's remark. Rows were chosen to be rich in hits. Some 12% of all compounds tested hit in one or more screens of this group. The call rests on the fitted dose curve; in most records, active means well fitted curve in the direction sought with a large enough effect; inconclusive means small, poorly fitted or top-dose-only effect, or another doubt; inactive means no such curve, though single readings can be large; an effect the other way counts as inactive or inconclusive. Potency means the concentration at half of the fitted maximal effect.

SMILES	Sfp inh	PLK1 PBD inh	HP1b binding inh	G9a block	BAZ2B block	JMJD2A Tudor inh
CC(C)NC(=O)N1CCCC2(CCN(C(=O)c3cc(C(F)(F)F)cc(C(F)(F)F)c3)CC2)C1	17.1%	·	·	4.7%[12.7 µM]	·	·
CCC(C)N1CCN(S(=O)(=O)c2ccc(NC(C)=O)cc2)CC1 (centres undefined)	-8.2%	5.9%	?	20µM*	56.2µM*	22.4µM*
Cc1[nH]c2ccccc2c1/C=N/Nc1cccc(C(=O)O)c1	-0.4%	-25.7%	-14.8%	3.98µM*	?	?
CCC(CNc1cc(OC)cc2cccnc12)NC1CCCCC1 (centres undefined)	44.7µM*	-26.0%	-11.2%	5.01µM*	?	56.2µM*
CCOc1ccc(N2C(=O)C3Sc4[nH]c(=O)sc4C(/C=C/c4ccccc4)C3C2=O)cc1 (centres undefined)	-25.3%	?	?	11.2µM*	44.7µM*	39.8µM*
CCn1c(C(=O)N2CCC(C(=O)NCCCSC3CCCCC3)CC2)cc2sccc21	9.0%	-8.9%	3.0%	39.8µM*	?	?
CN(C)CCN(C(=O)CCS(=O)(=O)c1ccccc1)c1nc2cc3c(cc2s1)OCO3	-10.9%	-14.8%	-1.3%	·	-15.7%	?
Cc1cc(Nc2ccc(N3CCC(C)CC3)cc2)n2ncnc2n1	-4.9%	-5.4%	1.5%	-49.9%[12.7 µM]	56.2µM*	?
Cc1cc(C)c[n+](CC(=O)c2c(C)cc(C)c([N+](=O)[O-])c2C)c1	14.0%	-6.4%	14.4%	9.9%	-14.0%	-17.7%
COc1cc2c(cc1NC(=O)CCCN1C(=O)CCC1=O)oc1ccccc12	-5.4%	?	-0.6%	3.3%[12.7 µM]	-2.7%	-13.7%[11.4 µM]
C=CCN1c2ccccc2[C@]23C[C@@H](C(=O)OC)N(S(=O)(=O)c4ccc(C(F)(F)F)cc4)C2=NC(C(=O)OC)=C(C(=O)OC)[C@H]13	0.7%	·	·	·	·	·
CN(C)c1ccc(SC#N)cc1	6.8%	?	23.3%	50.1µM*	-20.7%	-17.6%
CC(C)(C)OC(=O)Nc1ncnc2c1C(c1ccccc1)c1c(ccc3ccccc13)O2 (centres undefined)	·	·	·	·	·	0.7%
O=C(Nc1ccc(NC(=O)c2ccc3c(c2)OCCO3)cc1)c1ccccc1	2.9%	-5.9%	32.2%	20.5%[59 µM]	5.3%	-7.5%
CC1(C(=O)N2CCN(C(=O)c3ccco3)CC2)CC1(Br)Br (centres undefined)	10.7%	1.9%	28.9%	39.0%	1.9%	5.0%
CSc1nc(NCCOCCO)c2sc3nc(-c4ccco4)c4c(c3c2n1)CCC4	35.5µM*	-6.2%	14.5%	15.8µM*	44.7µM*	-21.9%
COC(=O)C1C(O)=C(C=NC2CCCCC2)C(=O)CC1(C)C (centres undefined)	15.9%	-8.6%	37.8%	-5.1%	7.4%	-18.5%[11.4 µM]
CC1CC(=O)C(C(C2=C(O)CC(C)CC2=O)c2ccccc2)=C(O)C1 (centres undefined)	·	11.9µM*	39.7%	·	·	-2.1%
COc1ccc(C(=O)/C=C(\C)Nc2ccc(NC(C)=O)cc2)cc1	-6.4%	-7.8%	-12.6%	35.5µM*	79.4µM*	?
N#Cc1cc(Sc2ccccn2)c([N+](=O)[O-])cc1C#N	56.2µM*	-14.9%	24.4%	8.9%	-3.3%	-4.1%
COc1ccc(-n2c(Cc3cccn3C)nnc2SCC(=O)NCCc2ccccc2)cc1	5.3%	-8.0%	-15.1%	-9.6%[2.33 µM]	?	-28.5%
NS(=O)(=O)c1ccc(NC(=O)CSc2nc3c(cnn3-c3ccccn3)c(=O)[nH]2)cc1	·	-11.7%	14.5%	39.8µM*	8.6%	?
COc1ccc(CCNc2ccc(C(CC(N)=O)NC(=O)c3cc(OC)ccc3OC)cc2[N+](=O)[O-])cc1 (centres undefined)	6.2%	1.3%	-19.0%	44.7µM*	31.6µM*	?
Cc1cccc(OCCCC(=O)NC2CCCCC2)c1	1.7%	-1.3%	33.8%	7.1%	11.7%	-0.7%
CCOC(=O)c1[nH]c2ccc(OC)cc2c1NC(=O)c1ccccc1C(=O)O	?	-7.4%	50.3%	44.7µM*	-7.0%	-18.9%
SMILES	Sfp inh	PLK1 PBD inh	HP1b binding inh	G9a block	BAZ2B block	JMJD2A Tudor inh
O=C(Nc1ccc(F)cc1)c1cccnc1Oc1ccccc1	15.9%	3.2%	25.0%	5.9%	3.1%	3.1%
COc1cccc(-c2cc(C(F)(F)F)n3ncc(C(=O)NCC4CCCO4)c3n2)c1 (centres undefined)	8.9%	-4.1%	23.6%	3.8%[59 µM]	-4.5%	?
C=C(c1ccccc1)c1ccc(N(C)C)cc1	-10.6%	-11.8%	?	16.8%[2.33 µM]	?	44.7µM*
COc1ccc(CNC[C@H]2O[C@@H](n3cnc4c(N)ncnc43)[C@H](O)[C@@H]2O)cc1OC	·	-0.3%	45.7%	·	·	-15.2%
COc1ccc(OC)c(C2C(C(C)=O)=C(O)C(=O)N2Cc2cccnc2)c1 (centres undefined)	-10.5%	-11.8%	26.9%	?	?	-9.5%
Cc1cc(C([O-])=C(C(=S)Nc2ccc(F)cc2)[n+]2ccccc2)c(C)n1-c1ccc(F)cc1	·	-4.1%	50.1µM*	·	·	·
Cn1c(=O)n(C)c2cc(NS(=O)(=O)c3ccc(Cl)cc3)c(NCc3ccccc3)cc21	·	·	65.4%	15.8µM*	-23.9%	?
Cc1cccc(-c2nc3c(cnn3-c3ccccc3)c(=O)n2-c2ccc(Br)cc2)c1	·	·	64.8%	1.5%[59 µM]	-11.9%	-18.0%
Cc1cc(C)cc(OCC(=O)N/N=C/c2ccccn2)c1	?	-8.2%	39.3%	?	79.4µM*	?
COc1ccc(Nc2cc(C(=O)NCc3cccnc3)c3ccccc3n2)c(OC)c1	6.4%	·	·	44.7µM*	?	·
O=C(NC(=S)NC(=O)c1ccccc1F)c1ccccc1F	50.1µM*	?	27.6%	10µM*	-38.4%	-0.3%
COCCCN(C(=S)Nc1c(C)cc(C)cc1C)C(C)c1ccccn1 (centres undefined)	22.4µM*	23.8µM*	6.0%	39.8µM*	-25.4%	-7.0%
Cc1cc(C)n2c(SCC(=O)Nc3ccc(F)cc3F)nnc2n1	1.3%	?	-4.8%	?	-12.6%	89.1µM*
O=S(=O)(c1ccc2c(c1)OCCO2)N1CCN(S(=O)(=O)c2c(F)ccc(O)c2F)CC1	·	·	·	·	·	-13.7%
CC1=NNC(=O)c2ccccc2O1	?	-12.6%	26.5%	-137.3%[59 µM]	50.1µM*	5.01µM*
O=S(=O)(c1ccc(Br)cc1)N1CCN(c2nc(-c3ccccc3)nc3ccccc23)CC1	·	·	39.7%	·	·	-20.6%
COc1ccccc1NC(=S)N(Cc1ccco1)Cc1cc2ccc(C)c(C)c2[nH]c1=O	50.1µM*	-5.5%	6.7%	8.7%[59 µM]	-5.2%	-32.5%
CN(c1ccccc1)S(=O)(=O)c1ccc(Cl)c(C(=O)Nc2nn[nH]n2)c1	-11.7%	-8.7%	24.9%	28.2µM*	?	-18.2%
COc1ccc(NC(=O)C(OC(=O)CNC(=O)c2ccccc2)c2ccccc2)c(C)c1 (centres undefined)	·	·	·	·	·	-17.8%
Cc1ccc(-c2nc3ncccn3c2Nc2ccc3c(c2)OCCO3)cc1	-10.0%	-13.2%	?	44.7µM*	?	?
CCNC(=S)N(Cc1ccco1)Cc1cc2cc(OCC)ccc2[nH]c1=O	10µM*	-1.7%	11.3%	44.7µM*	?	-21.3%
COc1ccc(N2CCN(Cc3nc(N)nc(Nc4ccccc4OC)n3)CC2)cc1	3.0%	-2.8%	-15.4%	39.8µM*	28.2µM*	56.2µM*
